The list is not random: actives were taken first. Their share in the collection is about 20%.
Pf growth 48h: Primary qHTS for delayed death inhibitors of the malarial parasite plastid, 48 hour incubation; Potency, µM (series often up to 28.7 µM), inactives show top-dose activity change, negative = inhibition, most hits filed as inhibitors; AID 504832, 2011; P. falciparum luciferase growth in erythrocytes, 48 h; actives 5.9% (n = 310,000); note: potency is the fitted concentration of half-maximal effect; % is set by controls: 0 for no effect and ±100 for the full control effect
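Compounds are pin-transferred into medium, infected erythrocytes (2% hematocrit, 0.1% parasitemia final) are added, and plates sit one parasite generation at 37 C in 5% CO2. Detection reagent is then added and luminescence measured.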
Pf growth 96h: Primary qHTS for delayed death inhibitors of the malarial parasite plastid, 96 hour incubation. Potency, µM (series often up to 28.7 µM), for inactives: at the top dose activity change, negative = inhibition, actives largely listed as inhibitors. actives 6.9% (n = 320,000). AID 504834, 2011. P. falciparum luciferase reporter growth, 96 h; note: potency is the fitted concentration of half-maximal effect; % is set by controls: 0 for no effect and ±100 for the full control effect
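Cell-based qHTS: luciferase-tagged P. falciparum in erythrocytes (2% hematocrit, 0.05% parasitemia final) incubated with compounds for 96 hours, 37 C, 5% CO2; luciferase detection reagent then added and luminescence measured.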
Cycloheximide cs: Cycloheximide Counterscreen for Small Molecule Inhibitors of Shiga Toxin; cell reporter, cycloheximide protein synthesis inhibition counterscreen; max response, %; actives 12% (n = 300,000); AID 2314, 2010; in the data active = max response mostly above about 13%, no sharp cut-off; inactive = mostly below about 14%; note: read at 38.3 µM for the half of the compounds with a filed dose; 0% is about no effect
Shiga inhibitor: A qHTS for Small Molecule Inhibitors of Shiga Toxin. Vero cells, Shiga toxin protein synthesis inhibition reporter. inhibition, % at 38.7 µM. actives 9.2% (n = 290,000); in the data active = inhibition mostly above about 28%, no sharp cut-off; inactive = mostly below about 43%; note: 0% is about no effect
HCMV antiviral: qHTS Assay for inhibitors of the human cytomegalovirus (HCMV); HFF cells, HCMV-luciferase reporter, 72 h; hits give low values; activity change, negative = inhibition, % at 57.5 µM; actives 4.5% (n = 410,000); in the data active = activity change below about -60%; inconclusive = no clear call, values can overlap the other calls; inactive = above about -39%; note: % is set by controls: 0 for no effect and ±100 for the full control effect
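Inhibition of viral replication was scored as loss of reporter luminescence in HFFs infected with HCMV-luciferase (MOI 1 PFU/cell) for 72 h; compounds tested at 2 doses, normalized to buffer and Salinomycin controls.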
Starred values were filed as active, the others as inactive; ? = inconclusive; . = no result given; [ ] = another dose, or the depositor's remark. Unless noted, calls come from the whole dose curve; as a rule, active = well fitted inhibition curve with a large enough effect; inconclusive = small, poorly fitted or top-dose-only effect, or another doubt; inactive = no such curve, though single readings can be large or run the other way.

SMILES	Pf growth 48h	Pf growth 96h	Cycloheximide cs	Shiga inhibitor	HCMV antiviral
CCOc1ccc(NC(=O)C2CC(=O)N(c3ccc4c(c3)OCCO4)C2)cc1OCC (stereo not given)	?	11.1%	.	.	-11.8
C[N+](C)(C)Cc1ccccc1	?	1.04µM*	-1.3	-9.4	-12.6
CC(C)c1ccc(C(CC(=O)O)N2Cc3ccccc3C2=O)cc1 (stereo not given)	-15.5%[0.00184 µM]	27.8%	-3.8	-12.8	-20.3
CN1CCN(C(=O)C2CCCCC2)CC1	-6.1%	-1.6%	.	.	.
Cc1cccc(OCCn2nnc3ccccc32)c1C	54.6%	?	42.4*	.	52.8
C[C@@H]1C[C@H]2[C@H]3C[C@@H](F)C4=CC(=O)C=C[C@]4(C)[C@@]3(Cl)[C@@H](O)C[C@@]2(C)[C@@H]1C(=O)COC(=O)C(C)(C)C	4.78µM*	4.78µM*	.	.	.
CCCCn1c(NCc2ccc3c(c2)OCO3)nc2ccccc21	?	?	11.6*	29.0	-20.2
COc1ccc(CNC(=O)c2ccc3c(c2)N(Cc2ccccc2C)C(=O)c2ccccc2S3=O)cc1 (stereo not given)	.	.	.	.	-27.3
CC(=O)Cc1nsc(NC(=O)c2ccc(-c3ccc(F)cc3)o2)n1	1.9%	?	15.7*	12.9	?
O=C(c1cc(-c2cccc(Cl)c2)on1)N1CCN(c2ccc(F)cc2)CC1	8.6%	?	-2.9	-18.9	-20.6
CN(C(=O)COC(=O)c1ccc2c(=O)n3c(nc2c1)CCC3)C1CCS(=O)(=O)C1 (stereo not given)	18.3%	20.7%	2.1	-1.6	82.4
Cc1nc2cc(NC(=O)N3CCCCC3)ccc2n1C	95.7%	?	18.6*	43.8*	20.4
CCOc1cc(/C=C/C(=O)c2ccc(C)cc2)ccc1OCC(=O)N(C)C	?	?	-1.2	19.3	-97.3*
CCc1cccc(NC(=O)c2ccc3c(=O)n4nc(Nc5ccccc5OC)sc4nc3c2)c1	.	.	.	.	-88.0*
Cc1nc(N2CCN(C(=O)c3ccco3)CC2)c2c3c(sc2n1)CCC3	?	.	-3.3	-10.8	-65.1*
COCCNC(=S)N1CCC2CC1c1cc(-c3ccc4c(c3)OCO4)ccc12 (stereo not given)	.	.	.	.	-21.5
COC(=O)C(CCSC)Nc1ncnc2onc(-c3ccc(F)cc3)c12 (stereo not given)	.	.	.	.	-8.3
CCOC(=O)Cc1csc(NC(=O)c2ccc3ncsc3c2)n1	85.4%	93.0%	29.2*	83.3*	23.1
CC(=O)Nc1cccc(/C(C)=N/NC(=O)c2ccc3c(c2)OCO3)c1	256.9%	146.7%	25.7*	41.6	4.0
Nc1nnn(CC(=O)N/N=C/C=C/c2ccccc2)n1	5.0%	20.9%	21.4*	58.3*	41.7
COc1cc(C(=O)C(=O)N2CCC(Cc3ccccc3)CC2)cc2ccccc12	.	.	.	.	-10.8
Cc1c(C(=O)NC(c2ccccn2)C(F)(F)F)oc2c(F)cccc12 (stereo not given)	13.4%	?	-2.3	-14.7	-14.3
Cc1ccc(SCC(=O)Nc2ccc(S(N)(=O)=O)cc2)cc1	22.8%	24.7%	9.5	29.9	1.2
Cc1ccc(S(=O)(=O)NCC2CCC(C(=O)NCCCN3CCC(C)CC3)CC2)cc1 (stereo not given)	.	.	.	.	-27.9
CC(C)(C)c1ccc(C(=O)Nc2ccc(-c3nc4cc(Cl)ccc4o3)cc2)cc1	.	.	.	.	-6.7
SMILES	Pf growth 48h	Pf growth 96h	Cycloheximide cs	Shiga inhibitor	HCMV antiviral
CCCNC(=O)c1ccc2c(c1)ncn2-c1ccccc1OC	?	88.6%	11.6*	20.2	18.9
Cc1cc(C)n2nc(C(=O)N3CCOCC3)nc2n1	53.8%	?	5.0	5.0	13.5
S=C(NCc1ccc2c(c1)OCO2)Nc1ccc(-c2nc3ccccc3[nH]2)cc1	11.7µM*	5.22µM*	32.2*	61.5*	-61.3*
Cc1ccc(S(=O)(=O)CC(=O)N2CCCCCC2)cc1	14.4%	?	11.2	14.3	8.7
Cc1ccc(NCc2ccc([N+](=O)[O-])s2)cc1	22.5%	?	25.3*	49.0*	-13.7
CCNC(=O)C1CCCN(c2ncnc3onc(C)c23)C1 (stereo not given)	.	.	.	.	-6.7

High-throughput results deposited in PubChem BioAssay by National Center for Advancing Translational Sciences (NCATS).
